TrxR1 inh: qHTS Assay for Inhibitors of Mammalian Selenoprotein Thioredoxin Reductase 1 (TrxR1): qHTS. Thioredoxin reductase 1, cytoplasmic (Rattus norvegicus), O89049. recombinant rTrxR1, NADPH fluorescence consumption, selenite substrate. Potency, µM (doses to about 114 µM), usual class: inhibitors. 390,000 compounds, 1% hits; also: nearly all actives have a fitted effect of over 65% in size
Target sequence (O89049 whole entry, looked up): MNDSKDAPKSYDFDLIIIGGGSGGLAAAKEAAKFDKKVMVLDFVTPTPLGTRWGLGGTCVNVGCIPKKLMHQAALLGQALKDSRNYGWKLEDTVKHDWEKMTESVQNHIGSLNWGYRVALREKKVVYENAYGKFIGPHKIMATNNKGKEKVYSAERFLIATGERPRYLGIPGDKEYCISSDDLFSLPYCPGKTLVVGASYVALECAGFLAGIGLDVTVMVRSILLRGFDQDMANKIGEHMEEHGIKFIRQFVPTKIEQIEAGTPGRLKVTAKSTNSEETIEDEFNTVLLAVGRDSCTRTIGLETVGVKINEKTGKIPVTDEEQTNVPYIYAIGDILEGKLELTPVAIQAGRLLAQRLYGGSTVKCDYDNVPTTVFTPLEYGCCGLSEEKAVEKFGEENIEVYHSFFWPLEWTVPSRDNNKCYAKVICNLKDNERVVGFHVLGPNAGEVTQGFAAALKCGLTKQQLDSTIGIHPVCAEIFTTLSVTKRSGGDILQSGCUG
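Rat TrxR1 (90 nM in the dispensed reagent) was pre-reduced with 400 uM NADPH for 5 min at room temperature, then incubated with compound for 15 min. After 400 uM selenite was added, NADPH fluorescence (Ex 340/Em 450 nm) was followed for 8 min.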
TrxR1 substrate: qHTS Assay for Substrates of Mammalian Selenoprotein Thioredoxin Reductase 1 (TrxR1): qHTS; Thioredoxin reductase 1, cytoplasmic (Rattus norvegicus), O89049; purified TrxR1 substrate turnover, NADPH consumption readout; Potency, µM (series often up to 114 µM); 390,000 compounds, 0.01% hits; also: nearly all actives have a fitted effect of over 50% in size
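Rat TrxR1, dispensed at 90 nM, was prereduced with 400 uM NADPH (final) for 5 min at ~22 deg C, then incubated with compound 15 min before 400 uM selenite. A first-read NADPH fluorescence drop versus no-compound background flagged substrates.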
PI4K2A block: qHTS for small molecular inhibitors of PI4K2A; activity change, negative = inhibition, % at 76.9 µM; 420,000 compounds, 0.13% hits; purified PI4K2A, ADP-Glo luminescence, 1 h; stronger effect = lower value; in the data active = activity change below about -50%; inconclusive = mostly about -30% to -49%
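In this quantitative HTS, ADP production by PI4K2A was quantified luminescently after 1 h at ambient temperature; 100 microM adenosine served as plate-quality control.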
GALK inh: qHTS Assay for Inhibitors of Human Galactokinase (GALK) | P51570 | Purified GALK, Kinase-Glo residual ATP luminescence | Potency, µM (titrated, usually from 57.5 µM), usual class: inhibitors | 270,000 compounds, 0.007% hits
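Compounds were pin-transferred into ATP buffer (35 uM final), then GALK plus galactose (5 nM, 100 uM final) was added. After 1 h at room temperature, Kinase-Glo Plus was added and luminescence read after 10 min.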
Large screens that a line does not name were inactive; ! = not confirmed by another sample. Compounds with a hit are over-represented: about 1.1% of the library has one in this group of screens. Unless noted, calls follow the shape of the dose curve; as a rule, active = well fitted curve in the direction sought with a large enough effect; inconclusive = small, poorly fitted or top-dose-only effect, or another doubt; inactive = no such curve, though single readings can be large; an effect the other way counts as inactive or inconclusive.

O=C(N/C(C(=O)N1CCOCC1)=C(\Sc1ncccn1)c1ccccc1)c1ccccc1	TrxR1 inh 50.1µM
O=C(CCCCl)Nc1c2c(nn1-c1ccccc1)CSC2	none
Cc1ccc(-c2nc3cnccn3c2Nc2c(C)cccc2C)o1	TrxR1 inh 14µM
CC(c1ccccc1)C1CC(=O)N(Cc2ccco2)C1=O (stereo not given)	TrxR1 inh 39.8µM
CC1CCC/C=C/C(=O)c2c(O)cc(O)cc2CC(=O)O1 (stereo not given)	TrxR1 inh 11.2µM, PI4K2A block inconclusive
CC(C)c1ccc(NC(=O)C(c2ccc3c(c2)OCO3)N2CCCCC2)cc1 (stereo not given)	none
C=C(c1ccc2ccccc2n1)c1cccs1	none (no result: PI4K2A block, GALK inh)
CN(Cc1ccco1)C(=O)c1ccc2c(c1)N(Cc1ccccc1F)C(=O)c1ccccc1S2	none (no result: GALK inh)
CCc1ccc(NC(=O)CCCn2nc(C)c3c(C)n(-c4ccccc4)nc3c2=O)cc1	none (no result: GALK inh)
CC1(C)Cc2c(ccc3ccccc23)/C(=C/C(=O)N2CCCCC2)N1	none
COc1cccc(CN2CC(C(=O)NCCc3ccc(C)o3)CCC2=O)c1 (stereo not given)	TrxR1 inh 20µM
CCOc1ccc(CCNC(=O)/C=C/c2ccco2)cc1OCC	TrxR1 inh 20µM
O=S(=O)(NCC(c1ccco1)S(=O)(=O)c1cccs1)c1ccccc1 (stereo not given)	TrxR1 inh 15.8µM (no result: GALK inh)
CC(C)CN1C(=O)/C(=C/c2cccs2)NC1=S	TrxR1 inh 14µM
O=C(NC1CC(=O)N(c2cccc(F)c2)C1)c1ccc2c(c1)OCO2 (stereo not given)	none (no result: GALK inh)
CCN(C(=O)C1CCN(c2ncnc3c2nc2n3CCCCC2)CC1)c1cccc(Cl)c1	none (no result: GALK inh)
CC(=O)OC[C@@H]1CN(Cc2ccccc2)C[C@H](n2cnc3c(NCC(C)C)ncnc32)O1	none (no result: TrxR1 inh, TrxR1 substrate, GALK inh)
O=C(O)CCc1c2ccc(=O)c(O)c-2oc2c(O)c(O)ccc12	TrxR1 inh 56.2µM (no result: PI4K2A block, GALK inh)
COc1ccc(CCNC(=O)c2c(O)nc3ccccn3c2=O)cc1OC	none (no result: GALK inh)
COc1ccc(C(C)=O)cc1COc1cccc2c1OC(C)(C)C2	TrxR1 inh 31.6µM
COc1ccc(S(=O)(=O)NCC(c2ccco2)S(=O)(=O)c2cccs2)cc1OC (stereo not given)	TrxR1 inh inconclusive (no result: GALK inh)
N#Cc1cc(NC(=O)C(=O)O)c(Cl)c(NC(=O)C(=O)O)c1	none (no result: TrxR1 inh, TrxR1 substrate, GALK inh)
Cc1ccc(CN(C)C(=O)C2CCC(=O)N(CCc3ccccc3)C2)o1 (stereo not given)	TrxR1 inh 40µM (no result: GALK inh)
C=C1C=C(C(F)F)n2ncc(C(=O)NCCc3ccc(Cl)cc3)c2N1	none (no result: PI4K2A block, GALK inh)
CC(=O)Oc1ccccc1/C=C/c1ccc2ccccc2[n+]1C	TrxR1 inh 20µM
CN(Cc1ccco1)S(=O)(=O)c1nnc(NC(=O)c2cccc(Cl)c2)s1	TrxR1 inh 25µM!
CCOC(=O)C1=C(CCl)NC(=O)NC1c1ccc2c(c1)OCO2 (stereo not given)	TrxR1 inh 11.2µM
CNC(=O)c1cnn(-c2nc(N)c3ncn([C@@H]4O[C@H](CO)[C@@H](O)[C@H]4O)c3n2)c1	none (no result: TrxR1 inh, TrxR1 substrate, GALK inh)
O=c1c(C(c2ccc(Br)cc2)c2c(O)nc3n(c2=O)CCS3)c(O)nc2n1CCS2	TrxR1 inh 1.6µM
Cc1cc(C)nc(SCC(=O)Oc2ccc3oc(=O)cc(C)c3c2)n1	TrxR1 inh 1µM
Cc1ccc2nc3c(nc2c1C)C(O)=C3O	TrxR1 inh 8.9µM
CCCOc1ccccc1N1C(=O)CC(N(O)c2ccccc2)C1=O (stereo not given)	none
COc1cccc(N2CCN(C(=O)C3CCCN(S(=O)(=O)c4ccc(Br)s4)C3)CC2)c1 (stereo not given)	none (no result: GALK inh)
C(=C\c1ccco1)/C=N/n1cnnc1	TrxR1 inh 22µM
O=C(COc1ccccc1C(=O)Nc1cccc(F)c1)Nc1ccc(Br)cc1	none (no result: PI4K2A block, GALK inh)
COc1cc(C(=O)Nc2cc(C)ccc2OCc2cc(=O)n3c(C)csc3n2)cc(OC)c1OC	none (no result: GALK inh)
CCCOc1ccc(N2C(=O)CC(NCC#N)C2=O)cc1 (stereo not given)	none
COc1ccc(C(=O)CCS(=O)(=O)c2ccc(C)cc2)cc1	TrxR1 inh 14µM
O=C(N/N=C/c1ccc(-c2ccccc2[N+](=O)[O-])o1)c1cccnc1	TrxR1 inh 50.1µM
CC1(C(=O)NS(=O)(=O)Cc2ccccc2C(F)(F)F)CCN1C(=O)c1ccco1 (stereo not given)	none (no result: TrxR1 inh, TrxR1 substrate, GALK inh)
O=C(Nc1ccc2ccccc2c1)c1nc(S(=O)(=O)Cc2ccccc2F)ncc1Cl	TrxR1 inh 10µM (no result: PI4K2A block, GALK inh)
CCc1nc2sc3ccccc3c(=O)c2c(=O)n1Cc1ccco1	TrxR1 inh 14µM, PI4K2A block inconclusive
Cc1ccc(C(=O)O/N=C(\N)c2ccccn2)cc1	PI4K2A block -85.8, GALK inh inconclusive
CCOC(=O)C1CCN(C(c2ccc(C)cc2)c2c(O)cc(C)n(CCOC)c2=O)CC1 (stereo not given)	TrxR1 inh inconclusive (no result: GALK inh)
O=S(=O)(NCC(c1ccco1)S(=O)(=O)c1cccs1)c1ccc(Cl)cc1 (stereo not given)	TrxR1 inh 0.631µM (no result: GALK inh)
Cc1ccc(/C=C/C(=O)Nc2ccc(S(N)(=O)=O)cc2)o1	TrxR1 inh 5µM
CCC(=O)OCCNc1cc(Sc2nc3ccccc3[nH]2)c2nonc2c1[N+](=O)[O-]	TrxR1 inh 0.282µM
COc1ccc(C(=O)/C=C/C(=O)N(CC(=O)NC2CCCCC2)Cc2cccs2)c(O)c1	TrxR1 inh 1µM
COc1cc(N)c2ncccc2c1SC	none (no result: TrxR1 inh, TrxR1 substrate, GALK inh)
COc1ccc(C(=O)N/C(N)=N/c2nc3ccccc3o2)cc1	none
Cc1ccc(C(=O)NC(=C(Cl)Cl)S(=O)(=O)c2ccc(C)cc2)cc1	TrxR1 inh inconclusive
CCN(CC(=O)Nc1cc(Cl)ccc1C)C(=O)COc1ccccc1F	none
S=C(Nc1ccc(Cl)cc1)c1nc2ccccc2s1	none
O=C(C1CCCCC1)N1CC(=O)N2CCCc3ccccc3C2C1 (stereo not given)	none (no result: TrxR1 inh, TrxR1 substrate, GALK inh)
Cc1c(Cl)cccc1NC(=O)CCS(=O)(=O)c1ccc(Br)s1	none (no result: GALK inh)
COc1ccc(CCNC(=O)/C=C/c2ccco2)cc1OC	TrxR1 inh 7.9µM (no result: GALK inh)
Cc1cccc(C(=O)OCC(=O)N2CC(=O)Nc3ccccc32)c1C	none (no result: GALK inh)
c1cc(N2CCCC2)ccc1C(c1nnnn1C1CCCCC1)N1CCOCC1 (stereo not given)	TrxR1 inh 7.1µM
COc1ccc(C(=O)NCS(=O)(=O)c2ccc(C)cc2)cc1	TrxR1 inh 28µM
Nc1nc(-c2ccc(NC(=O)c3ccco3)cc2)cs1	none (no result: GALK inh)
CCc1ccc(/C=C/C(=O)c2cc(Br)ccc(=O)c2O)cc1	TrxR1 inh inconclusive
CC(C)OC(=O)CSc1nc2ccccc2s1	none
O=C(c1nnsc1S(=O)(=O)c1ccc(Cl)cc1)N1CCOCC1	TrxR1 inh inconclusive

Source: PubChem (National Center for Advancing Translational Sciences (NCATS))
